This passage reports Potency, outcome and activity change, negative = inhibition results from PubChem BioAssay (NCATS).

A number with no mark means an inactive call. Results filed as inconclusive are left out. Activity calls are given as the source filed them. Unless noted, calls come from the whole dose curve; as a rule, active = well fitted curve in the direction sought with a large enough effect; inconclusive = small, poorly fitted or top-dose-only effect, or another doubt; inactive = no such curve, though single readings can be large; an effect the other way counts as inactive or inconclusive.

Test [1] addresses Cytochrome P450 1A2 (Homo sapiens) (UniProt P05177). Put plainly: p450-cyp1a2 (AID 410; calls by dose curve; note: potency is the fitted concentration of half-maximal effect). In a few lines:
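O-Demethylation of luciferin 6' methyl ether by human CYP1A2 is monitored as luciferase luminescence. Substrate sits at Km (100uM); enzyme is 20nM. Values are scaled to 57 uM furafylline as maximal inhibition.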

Test [2] has as its target Glucocorticoid receptor (Homo sapiens) (UniProt P04150). Description: GR-GFP Redistribution (AID 450;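 active = compounds whose dose series gives a full or clear partial fitted curve of increased nuclear translocation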; note: potency is the fitted concentration of half-maximal effect). The note with it: U2OS GR-GFP nuclear translocation, laser cytometry, 2 h.
Test [3] has the same target. Put plainly: GR-EFC Redistribution (AID 451; calls by dose curve; note: potency is the fitted concentration of half-maximal effect). The note with it: CHO-K1 GR-EFC translocation, beta-gal luminescence, 2 h. An outline of the steps: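 CHO-K1 cells stably expressing nuclear-localized β-gal enzyme acceptor and GR fused C-terminally to the enzyme donor fragment; ligand-driven nuclear translocation restores β-gal by complementation. Compounds titrated up to 46 uM final, 2 h at 37 °C; luminescence read.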

In test [4] the target is Mitogen-activated protein kinase 10 (Mus musculus) (UniProt Q61831). Put plainly: JNK3 AlphaScreen Assay (AID 530; active = well fitted curve in either direction with a large enough effect, not every such curve was filed as active;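 note: kinase came from lysate of stimulated human HepG2 cells; signal reports phosphorylation of biotinylated GST-cJun 1-79 at Ser73 with 10 µM ATP; % is set by controls: 0 for no effect and ±100 for the full control effect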). An outline of the steps: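 Phosphorylation of biotinylated GST-cJun(1-79) at Ser73 is measured by AlphaScreen proximity luminescence. Enzyme is JNK3 in HepG2 lysates activated with interleukin-1beta and tumor necrosis factor alpha; ATP is 10 uM final.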
In general terms: Bead proximity is the source of the signal in Alpha formats.

Test [5] concerns the target 3',5'-cyclic-AMP phosphodiesterase 4B (Homo sapiens) (UniProt Q07343). Put plainly: qHTS Assay for Inhibitors of PDE-IV (AID 607; active = well fitted activation curve with a large enough effect in the main read-out, with a control signal flat, not every such curve was filed as active; note: % of control where 0% means no effect). In a few lines: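 Cell-based read-out of cAMP via a modified cyclic nucleotide-gated channel and membrane potential dye (535/590 nm) in HEK293 cells expressing PDE4 endogenously. Compounds tested up to 22.9 uM final; 100 uM RO 20-1724 reference.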

The target of test [6] is Cytochrome P450 2C9 (Homo sapiens) (UniProt P11712). Description: qHTS Assay for Inhibitors and Substrates of Cytochrome P450 2C9 (AID 883). For activity change, negative = inhibition: % is set by controls: 0 for no effect and ±100 for the full control effect. Note: nearly all actives have a fitted effect of over 60% in size. Note: potency is the fitted concentration of half-maximal effect. An outline of the steps: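 Human CYP2C9 (10nM) hydroxylated Luciferin-H (100uM, at its KM) to luciferin in 25mM KPO4. Compound was preincubated 10 min at 37C, then NADPH regeneration started a 60 min reaction at 37C. Luminescence was read after detection reagent, normalized to 57uM sulphaphenazole.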
(In general: qHTS replaces the single test concentration by a dilution series.)

Test [7] deals with Cytochrome P450 2C19 (Homo sapiens) (UniProt P33261). Put plainly: qHTS Assay for Inhibitors and Substrates of Cytochrome P450 2C19 (AID 899). Note: nearly all actives have a fitted effect of over 60% in size. Note: potency is the fitted concentration of half-maximal effect. In a few lines:
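Human CYP2C19 (5nM) with Luciferin-H EGE at 10uM (its KM) in 50mM KPO4 was preincubated with compound for 10 min at 37C. NADPH regeneration started a 60 min 37C reaction. Luciferin was read by luminescence, normalized to 57uM ketoconazole.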

In test [8] the target is Cytochrome P450 2D6 (Homo sapiens) (UniProt P10635). Put plainly: qHTS Assay for Inhibitors and Substrates of Cytochrome P450 2D6 (AID 891).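 For activity change, negative = inhibition: luciferin methyl ether substrate demethylated by CYP2D6 with NADPH regeneration; % is set by controls: 0 for no effect and ±100 for the full control effect.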 Note: nearly all actives have a fitted effect of over 60% in size. Note: potency is the fitted concentration of half-maximal effect. An outline of the steps:
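Luminescent read-out of luciferin formed by 5 nM human CYP2D6 demethylating 30 uM Luciferin-ME EGE (Km level) over 60 min at room temperature after NADPH regeneration addition. Data normalized to full inhibition by 1.43 uM quinidine.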

Test [9] is described as follows: AP1 Signaling Pathway (AID 357; active = well fitted curve in either direction with a large enough effect, not every such curve was filed as active; note: % is set by controls: 0 for no effect and ±100 for the full control effect). To be noted: ME-180 AP-1-bla reporter, EGF-induced, beta-lactamase ratio, 5 h; at 17.2 µM (top of the series) unless noted. An outline of the steps: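 ME-180 cells with beta-lactamase reporter under AP-1 response element, stimulated with EC50 EGF; compounds tested in titration series, 5 h at 37 °C. CCF4 substrate added 2.5 h at room temperature; 460/530 nm emission ratio gave %activity and AC50.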

The target of test [10] is Cytochrome P450 3A4 (Homo sapiens) (UniProt P08684). Put plainly: qHTS Assay for Inhibitors and Substrates of Cytochrome P450 3A4 (AID 884). Note: potency is the fitted concentration of half-maximal effect; nearly all actives have a fitted effect of over 50% in size. In a few lines: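 Luminescent readout of luciferin produced by CYP3A4 (20 nM) dealkylation of Luciferin-PPXE, 25 uM (its KM). NADPH-driven reaction ran 60 min at RT after 10 min compound preincubation; data scaled to 57 uM ketoconazole as 100% inhibition.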

Test [11] has the same target. Put plainly: qHTS Assay for Activators of Cytochrome P450 3A4 (AID 885). Note: nearly all actives have a fitted effect of over 65% in size. An outline of the steps:
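Luminescent readout of luciferin formed from 25 uM Luciferin-PPXE (KM level) by 20 nM CYP3A4 in 200 mM KPO4, with 60 min NADPH-driven reaction at room temperature after 10 min compound exposure. Ketoconazole (57 uM) defined 100% inhibition.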

Test [12] concerns the target Ubiquitin carboxyl-terminal hydrolase 1 (Homo sapiens) (UniProt O94782). Description: Inhibitors of USP1/UAF1: Pilot qHTS (AID 504865).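 Note: rhodamine fluorescence freed from ubiquitin-rhodamine substrate followed over time; top concentration of the series differs between compounds; % is set by controls: 0 for no effect and ±100 for the full control effect; nearly all actives have a fitted effect of over 35% in size.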 In a few lines: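 USP1/UAF1 complex (1nM) preincubated with compound 15 min at room temperature, then Ub-Rho substrate (150nM final) added. Fluorescence read kinetically at 480/540 nm, 6 reads every 60 seconds. Buffer: 50mM HEPES pH 7.8, 0.5mM EDTA, 0.1 mg/ml BSA, 1mM TCEP, 0.01% Tween-20.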

Test [13] addresses DNA dC->dU-editing enzyme APOBEC-3G (Homo sapiens) (UniProt Q9HC16). Description: qHTS for inhibitors of Vif-A3G interactions: Validation (AID 588379). Note: 0% is about no effect. An outline of the steps: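 Yellow fluorescence (Ex 488, Em 500-530) of Vif-coexpressing HeLa A3G-eYFP cells, scanned by Acumen cytometer, reports blocked A3G degradation. Cells plated at 700/well overnight at 37 deg C before compound addition, then a further overnight compound incubation at 37 deg C.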

Cytochrome P450 2C19 (Homo sapiens), sequence (P33261 whole entry, looked up): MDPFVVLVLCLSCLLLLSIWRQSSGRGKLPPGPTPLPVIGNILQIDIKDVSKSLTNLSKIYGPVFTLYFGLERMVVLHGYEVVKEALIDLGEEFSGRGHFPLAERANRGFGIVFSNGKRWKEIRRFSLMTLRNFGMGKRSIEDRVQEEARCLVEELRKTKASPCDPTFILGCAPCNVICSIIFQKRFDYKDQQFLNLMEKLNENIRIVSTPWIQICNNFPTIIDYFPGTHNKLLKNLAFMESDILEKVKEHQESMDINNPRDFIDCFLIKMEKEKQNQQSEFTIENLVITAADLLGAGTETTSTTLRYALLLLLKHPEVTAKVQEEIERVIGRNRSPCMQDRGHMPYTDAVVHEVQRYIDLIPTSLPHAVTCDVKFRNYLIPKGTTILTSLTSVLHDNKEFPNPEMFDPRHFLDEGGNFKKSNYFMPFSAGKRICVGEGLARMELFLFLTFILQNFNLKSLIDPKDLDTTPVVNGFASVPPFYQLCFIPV
Cytochrome P450 2D6 (Homo sapiens), sequence (P10635 whole entry, looked up): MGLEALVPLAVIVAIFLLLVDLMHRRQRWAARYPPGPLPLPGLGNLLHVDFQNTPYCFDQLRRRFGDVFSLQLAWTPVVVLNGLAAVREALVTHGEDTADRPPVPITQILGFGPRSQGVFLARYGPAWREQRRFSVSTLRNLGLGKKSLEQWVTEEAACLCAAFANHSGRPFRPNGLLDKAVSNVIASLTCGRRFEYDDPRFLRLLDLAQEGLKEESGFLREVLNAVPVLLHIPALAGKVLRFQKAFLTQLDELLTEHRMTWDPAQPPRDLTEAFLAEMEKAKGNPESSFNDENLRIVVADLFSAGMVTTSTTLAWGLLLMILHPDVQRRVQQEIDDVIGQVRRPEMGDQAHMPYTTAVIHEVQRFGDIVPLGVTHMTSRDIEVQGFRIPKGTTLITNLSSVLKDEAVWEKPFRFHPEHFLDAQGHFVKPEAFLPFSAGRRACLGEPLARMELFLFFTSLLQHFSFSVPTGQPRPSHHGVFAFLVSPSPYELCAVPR
Cytochrome P450 1A2 (Homo sapiens), sequence (P05177 whole entry, looked up): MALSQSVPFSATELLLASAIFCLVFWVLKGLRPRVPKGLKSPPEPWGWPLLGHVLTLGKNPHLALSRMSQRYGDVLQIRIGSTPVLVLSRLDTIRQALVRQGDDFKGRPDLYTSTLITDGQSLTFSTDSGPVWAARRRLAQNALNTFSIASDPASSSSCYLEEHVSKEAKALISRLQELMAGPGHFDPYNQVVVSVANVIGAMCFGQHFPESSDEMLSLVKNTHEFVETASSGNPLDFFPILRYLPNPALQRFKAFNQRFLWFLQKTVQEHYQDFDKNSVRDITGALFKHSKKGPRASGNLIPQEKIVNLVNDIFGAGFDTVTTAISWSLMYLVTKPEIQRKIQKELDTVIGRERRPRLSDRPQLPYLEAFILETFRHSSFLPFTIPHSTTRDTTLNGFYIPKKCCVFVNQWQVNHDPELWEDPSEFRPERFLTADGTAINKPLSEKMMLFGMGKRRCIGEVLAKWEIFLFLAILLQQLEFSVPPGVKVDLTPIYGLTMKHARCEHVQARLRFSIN
Glucocorticoid receptor (Homo sapiens), sequence (P04150 whole entry, looked up, the tested form may be a part): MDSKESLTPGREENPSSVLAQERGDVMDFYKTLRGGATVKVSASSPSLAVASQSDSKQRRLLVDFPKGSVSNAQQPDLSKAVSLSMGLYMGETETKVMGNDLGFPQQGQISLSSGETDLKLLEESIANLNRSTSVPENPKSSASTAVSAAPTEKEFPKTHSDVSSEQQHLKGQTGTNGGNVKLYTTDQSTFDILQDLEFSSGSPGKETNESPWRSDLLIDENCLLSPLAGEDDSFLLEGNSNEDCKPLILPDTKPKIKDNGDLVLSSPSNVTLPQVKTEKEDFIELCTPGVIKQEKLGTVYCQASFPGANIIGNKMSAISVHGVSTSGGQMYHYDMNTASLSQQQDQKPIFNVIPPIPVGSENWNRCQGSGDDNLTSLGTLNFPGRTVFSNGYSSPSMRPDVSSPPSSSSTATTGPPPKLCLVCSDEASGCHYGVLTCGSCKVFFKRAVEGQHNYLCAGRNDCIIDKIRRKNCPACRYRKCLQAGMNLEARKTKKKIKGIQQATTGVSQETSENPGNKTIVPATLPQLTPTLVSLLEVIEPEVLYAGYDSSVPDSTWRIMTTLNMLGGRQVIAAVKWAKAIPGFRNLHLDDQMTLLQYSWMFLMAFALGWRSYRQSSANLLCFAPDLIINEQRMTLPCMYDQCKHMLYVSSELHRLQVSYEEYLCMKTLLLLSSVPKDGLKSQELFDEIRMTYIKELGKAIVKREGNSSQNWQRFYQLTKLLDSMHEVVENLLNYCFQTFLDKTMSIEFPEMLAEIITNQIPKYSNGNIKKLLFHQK
3',5'-cyclic-AMP phosphodiesterase 4B (Homo sapiens), sequence (Q07343 whole entry, looked up): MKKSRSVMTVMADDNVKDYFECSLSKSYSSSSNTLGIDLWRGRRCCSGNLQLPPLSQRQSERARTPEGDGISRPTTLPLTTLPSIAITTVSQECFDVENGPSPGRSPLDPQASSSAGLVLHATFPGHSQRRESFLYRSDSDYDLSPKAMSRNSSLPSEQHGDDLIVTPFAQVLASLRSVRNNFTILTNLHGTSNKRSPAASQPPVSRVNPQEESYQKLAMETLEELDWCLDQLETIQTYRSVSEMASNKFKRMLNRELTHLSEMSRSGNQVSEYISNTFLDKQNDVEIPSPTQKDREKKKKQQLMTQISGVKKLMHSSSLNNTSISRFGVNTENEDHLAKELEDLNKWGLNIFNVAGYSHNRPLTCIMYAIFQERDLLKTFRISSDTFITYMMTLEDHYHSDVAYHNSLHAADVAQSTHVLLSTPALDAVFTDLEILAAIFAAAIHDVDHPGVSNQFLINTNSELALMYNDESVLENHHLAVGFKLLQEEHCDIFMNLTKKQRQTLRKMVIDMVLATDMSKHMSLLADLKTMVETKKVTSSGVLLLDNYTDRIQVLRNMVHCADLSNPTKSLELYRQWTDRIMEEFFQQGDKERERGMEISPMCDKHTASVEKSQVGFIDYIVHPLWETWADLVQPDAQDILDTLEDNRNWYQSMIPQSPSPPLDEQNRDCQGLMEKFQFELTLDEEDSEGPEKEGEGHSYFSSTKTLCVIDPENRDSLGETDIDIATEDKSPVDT
Cytochrome P450 2C9 (Homo sapiens), sequence (P11712 whole entry, looked up): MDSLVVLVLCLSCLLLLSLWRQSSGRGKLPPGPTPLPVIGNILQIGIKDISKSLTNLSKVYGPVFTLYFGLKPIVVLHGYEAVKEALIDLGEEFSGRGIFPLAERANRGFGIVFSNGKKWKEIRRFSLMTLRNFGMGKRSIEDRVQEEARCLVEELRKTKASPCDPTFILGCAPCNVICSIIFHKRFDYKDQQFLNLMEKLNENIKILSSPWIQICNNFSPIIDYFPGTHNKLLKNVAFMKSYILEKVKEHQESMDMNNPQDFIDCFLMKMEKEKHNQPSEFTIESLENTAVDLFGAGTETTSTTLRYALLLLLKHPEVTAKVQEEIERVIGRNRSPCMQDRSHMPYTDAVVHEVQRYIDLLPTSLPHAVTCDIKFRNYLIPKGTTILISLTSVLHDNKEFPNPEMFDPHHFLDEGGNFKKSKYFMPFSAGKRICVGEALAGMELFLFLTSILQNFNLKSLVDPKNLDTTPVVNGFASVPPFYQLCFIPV
Cytochrome P450 3A4 (Homo sapiens), sequence (P08684 whole entry, looked up): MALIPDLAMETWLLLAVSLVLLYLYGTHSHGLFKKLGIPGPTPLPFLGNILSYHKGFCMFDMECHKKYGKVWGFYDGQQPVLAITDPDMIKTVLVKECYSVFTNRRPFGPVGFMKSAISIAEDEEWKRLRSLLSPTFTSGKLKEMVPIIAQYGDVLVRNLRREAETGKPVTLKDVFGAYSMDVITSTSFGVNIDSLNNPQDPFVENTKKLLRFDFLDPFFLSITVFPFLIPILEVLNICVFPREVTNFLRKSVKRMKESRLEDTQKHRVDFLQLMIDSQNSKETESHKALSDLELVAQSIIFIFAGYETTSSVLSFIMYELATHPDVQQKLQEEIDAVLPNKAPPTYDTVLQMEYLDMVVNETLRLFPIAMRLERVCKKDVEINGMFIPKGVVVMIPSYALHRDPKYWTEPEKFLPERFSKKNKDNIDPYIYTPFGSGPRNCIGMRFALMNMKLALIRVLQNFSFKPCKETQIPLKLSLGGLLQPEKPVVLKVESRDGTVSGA
Ubiquitin carboxyl-terminal hydrolase 1 (Homo sapiens), sequence (O94782 whole entry, looked up): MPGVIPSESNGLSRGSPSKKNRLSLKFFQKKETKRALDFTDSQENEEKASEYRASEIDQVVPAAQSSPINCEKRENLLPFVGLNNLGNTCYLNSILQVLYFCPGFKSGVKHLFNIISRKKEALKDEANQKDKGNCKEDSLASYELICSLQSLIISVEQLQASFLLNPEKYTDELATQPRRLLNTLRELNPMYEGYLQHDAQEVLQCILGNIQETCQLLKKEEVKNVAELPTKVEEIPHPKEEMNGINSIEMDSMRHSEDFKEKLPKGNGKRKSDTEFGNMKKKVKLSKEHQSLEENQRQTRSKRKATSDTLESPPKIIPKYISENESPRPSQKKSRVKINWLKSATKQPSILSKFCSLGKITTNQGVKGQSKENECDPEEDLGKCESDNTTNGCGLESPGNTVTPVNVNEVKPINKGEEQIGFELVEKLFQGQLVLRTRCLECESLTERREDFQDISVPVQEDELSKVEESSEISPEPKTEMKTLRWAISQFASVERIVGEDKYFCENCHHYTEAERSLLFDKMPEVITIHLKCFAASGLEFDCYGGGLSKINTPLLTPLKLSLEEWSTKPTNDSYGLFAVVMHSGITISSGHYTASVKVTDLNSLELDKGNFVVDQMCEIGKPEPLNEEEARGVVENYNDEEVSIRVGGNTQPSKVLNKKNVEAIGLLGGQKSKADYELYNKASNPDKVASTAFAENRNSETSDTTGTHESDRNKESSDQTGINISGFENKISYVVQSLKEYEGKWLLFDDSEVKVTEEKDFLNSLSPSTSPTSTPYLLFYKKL

Consider `CC(C)[C@@]1(NC(=O)[C@@H]2C[C@H]3c4cccc5[nH]cc(c45)C[C@@H]3N(C)C2)O[C@@]2(O)[C@H]3CCCN3C(=O)[C@@H](Cc3ccccc3)N2C1=O`, for which, in [1], the Potency entry is “inactive”. Besides, the Potency in test [2] was greater than 46 µM; in test [3] it was greater than 46 µM; in test [6], 1.26 µM (active); in [7], 3.16 µM (active). For the same molecule, the result in test [4] and in test [5] was inactive.

On to `C[C@@H]1CCC/C=C\[C@H]2C[C@H](O)C[C@@H]2[C@H](O)/C=C\C(=O)O1`, for which the Potency entry in test [1], in test [6], in [8] and in [7] was “inactive” throughout. Also, the Potency in [2] and in test [3] was greater than 46 µM in each case. In addition, the molecule was classed as inactive in test [4] and in [5].

On to `O=CN1C[C@H]2C[C@@H](C1)c1cccc(=O)n1C2`, for which the Potency result in test [1], in test [6], in test [8] and in test [7] was “inactive” each time. Besides, the Potency in test [2] and in test [3] was greater than 46 µM each time. In addition, the molecule was classed as inactive in test [4] and in test [5].

As for `CN1CCc2nc3sc(C#N)c(N)c3c(-c3cccs3)c2C1`, in test [9], the activity change, negative = inhibition is -0.879%. Also, in test [2], the Potency was greater than 20.6 µM.

For the molecule `C[C@@H](Cc1cccc(C(F)(F)F)c1)NCCCc1ccccc1`, the Potency in [1] is 3.98 µM (active); in test [2], greater than 46 µM; in test [3], greater than 46 µM; in test [10], 5.01 µM (active); in test [8], 0.0126 µM (active); in [7], 1.26 µM (active). Moreover, the molecule was classed as inactive in test [4] and in test [13]. Moreover, the Potency entry in test [11] and in [12] was “inactive” in each case.
